Over roughly 8,300 sequences, “log2 fold change of degron read counts, EGFP-low vs EGFP+ sorted cells (limma voom), compound-induced degradation” has its median near -1.1; the highest 2% begin near 3.2. Shown is part of a subset that was picked to be rich in the highest values.
T1: CRBN, Q96SW2
T1 chain: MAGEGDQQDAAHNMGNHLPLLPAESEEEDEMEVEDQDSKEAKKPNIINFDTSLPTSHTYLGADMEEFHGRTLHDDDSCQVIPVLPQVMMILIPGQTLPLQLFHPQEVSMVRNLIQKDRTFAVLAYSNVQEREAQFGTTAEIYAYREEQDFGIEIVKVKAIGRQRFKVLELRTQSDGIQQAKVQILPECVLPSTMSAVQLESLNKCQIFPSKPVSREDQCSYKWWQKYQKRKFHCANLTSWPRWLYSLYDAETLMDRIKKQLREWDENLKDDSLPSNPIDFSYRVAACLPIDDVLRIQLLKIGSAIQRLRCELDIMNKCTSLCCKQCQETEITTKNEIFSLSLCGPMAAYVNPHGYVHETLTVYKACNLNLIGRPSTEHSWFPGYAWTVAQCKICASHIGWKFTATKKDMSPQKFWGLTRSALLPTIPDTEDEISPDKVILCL

B1: 46F_47D_49N_50I_52G_53A_54Q_55F_67L_, Q9UKT9 (peptide)
chain: FDCNICGAQFTQKGNLLRHIKL
B2: 46F_47R_49E_50Q_52G_53A_54L_55F_67L_, Q9UKT9 (peptide)
chain: FRCEQCGALFTQKGNLLRHIKL
B3: 46F_47R_49P_50I_52G_53H_54T_55F_67L_, Q9UKT9 (peptide)
chain: FRCPICGHTFTQKGNLLRHIKL
B4: 46F_47S_49E_50I_52G_53R_54Y_55F_67L_, Q9UKT9 (peptide)
chain: FSCEICGRYFTQKGNLLRHIKL
B5: 46F_47D_49N_50I_52G_53A_54R_55F_67L_, Q9UKT9 (peptide)
chain: FDCNICGARFTQKGNLLRHIKL
B6: 46L_47F_49P_50I_52G_53F_54M_55C_67L_, Q9UKT9 (peptide)
chain: LFCPICGFMCTQKGNLLRHIKL
B7: 46F_47Q_49P_50I_52G_53R_54D_55F_67L_, Q9UKT9 (peptide)
chain: FQCPICGRDFTQKGNLLRHIKL
B8: 46F_47E_49P_50Q_52G_53A_54V_55F_67L_, Q9UKT9 (peptide)
chain: FECPQCGAVFTQKGNLLRHIKL
B9: 46F_47H_49D_50I_52G_53A_54P_55F_67L_, Q9UKT9 (peptide)
chain: FHCDICGAPFTQKGNLLRHIKL
B10: 46F_47T_49P_50I_52G_53H_54P_55F_67L_, Q9UKT9 (peptide)
chain: FTCPICGHPFTQKGNLLRHIKL
B11: 46F_47W_49P_50I_52G_53A_54P_55F_67L_, Q9UKT9 (peptide)
chain: FWCPICGAPFTQKGNLLRHIKL
B12: 46F_47W_49P_50I_52G_53A_54M_55F_67L_, Q9UKT9 (peptide)
chain: FWCPICGAMFTQKGNLLRHIKL
B13: 46F_47T_49P_50I_52G_53A_54P_55F_67L_, Q9UKT9 (peptide)
chain: FTCPICGAPFTQKGNLLRHIKL
B14: 46F_47T_49P_50I_52G_53A_54D_55F_67L_, Q9UKT9 (peptide)
chain: FTCPICGADFTQKGNLLRHIKL
B15: 46F_47G_49N_50I_52G_53A_54P_55F_67L_, Q9UKT9 (peptide)
chain: FGCNICGAPFTQKGNLLRHIKL
B16: 46F_47G_49P_50I_52G_53A_54P_55F_67L_, Q9UKT9 (peptide)
chain: FGCPICGAPFTQKGNLLRHIKL
B17: 46F_47H_49P_50I_52G_53A_54D_55F_67L_, Q9UKT9 (peptide)
chain: FHCPICGADFTQKGNLLRHIKL
B18: 46F_47W_49N_50I_52G_53A_54P_55F_67L_, Q9UKT9 (peptide)
chain: FWCNICGAPFTQKGNLLRHIKL
B19: 46F_47G_49P_50I_52G_53A_54D_55F_67L_, Q9UKT9 (peptide)
chain: FGCPICGADFTQKGNLLRHIKL
B20: 46F_47H_49P_50I_52G_53A_54P_55F_67L_, Q9UKT9 (peptide)
chain: FHCPICGAPFTQKGNLLRHIKL

Target: T1, CRBN, Q96SW2
Assay: log2 fold change of degron read counts, EGFP-low vs EGFP+ sorted cells (limma voom), compound-induced degradation; higher = more compound-induced degradation of the degron-EGFP fusion; degrons are variants of IKZF1/3 zinc finger 2; compound dose not given here
Conditions: Jurkat, 18 h
[1] = compound: compound 19 (5-tert-butyl-thalidomide)
[2] = compound: compound 22 (5-morpholino-thalidomide)
[3] = compound: compound 33 (diphenyl IMiD analogue)
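Further: pooled lentiviral library of zinc finger degron-EGFP fusions in mCherry-positive Jurkat cells, FACS-sorted after compound exposure, with degron abundance counted by next-generation sequencing.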

| Sequence | log2 fold change of degron read counts [1] | log2 fold change of degron read counts [2] | log2 fold change of degron read counts [3] | log2 fold change of degron read counts (compound: thalidomide) |
| --- | --- | --- | --- | --- |
| B1 | -0.355 | -0.127 | -0.237 | 0.552 |
| B2 | -3.49 | -2.97 | -0.178 | -1.64 |
| B3 | -2.68 | -2.91 | -2.15 | -2.02 |
| B4 | -0.304 | -1.64 | -1.28 | -1.44 |
| B5 | 1.3 | 0.634 | -0.123 | 1.24 |
| B6 | 2.71 | 2.77 | 2.05 | 0.947 |
| B7 | -1.62 | -1.68 | 0.2 | 1.58 |
| B8 | -2.29 | -2.41 | 0.278 | 0.0294 |
| B9 | 3.18 | 2.85 | 1.67 | 0.346 |
| B10 | -1.82 | -0.901 | 0.0444 | 0.479 |
| B11 | 3.28 | 3.35 | 2.63 | 1.37 |
| B12 | 2.54 | 2.77 | 2 | 0.329 |
| B13 | 2.68 | 3.44 | 2.65 | 3.25 |
| B14 | -0.0637 | 1.88 | 2.02 | 2.53 |
| B15 | 0.653 | 0.355 | 0.00441 | -0.248 |
| B16 | 3.74 | 2.38 | 1.84 | 1.66 |
| B17 | -0.22 | -0.857 | 0.863 | -0.761 |
| B18 | 2.88 | 2.66 | 1.69 | 0.25 |
| B19 | 1.78 | 0.634 | 1.7 | 0.267 |
| B20 | 3.64 | 3.39 | 2.87 | 2.28 |

From the supplement of paper PMC12645437, “Orthogonal IMiD-Degron Pairs Induce Selective Protein Degradation in Cells” (ACS Chemical Biology, 2025)
